Data reported in PubChem BioAssay.
Activity calls are given as the source filed them. Unless noted, no rule for the calls is given here.

Assays:
[1] = compounds binding Alexa647 anti-His antibody – biochemical, small-molecule microarray, 635 nm fluorescence, artefact control for SMM control protein annotation, primary screen (AID 1128); settings: higher = more signal;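 also: score merges feature fluorescence with signal-to-noise for each printed compound spot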
[2] = tested on: Human papillomavirus type 1a E7 protein (residues 1-88); assay: HPV1a E7 small-molecule binders, primary screen, biochemical, small-molecule microarray, residues 1-88, 635 nm (AID 1129); settings: small-molecule microarray binding, fluorescence 635 nm; higher = more signal
[3] = biological target: Focal adhesion kinase 1 (Homo sapiens) (UniProt Q05397); assay: PTK2 protein binding on printed compound slides – biochemical, small-molecule microarray, 635/667 nm fluorescence, BSA, DTT, primary screen (AID 1130); settings: 635 nm fluorescence, higher = more signal;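 also: composite of spot emission at 667 nm and signal to noise over triplicate slides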
[4] = tested on: Fibrinogen (Alexa647-labelled); assay: Alexa647-fibrinogen binding to printed small molecules – biochemical, small-molecule microarray, 635/667 nm fluorescence, artefact control for SMM control-protein annotation, profiling panel (AID 1131); settings: fibrinogen-A647 binding fluorescence, higher = more signal;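 also: z-score merges 667 nm fluorescence with per-spot signal-to-noise over triplicate slides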
[5] = biological target: Follistatin (Homo sapiens) (UniProt P19883); assay: FST protein binding to printed compounds – biochemical, small-molecule microarray, 635/667 nm fluorescence, primary screen (AID 1132); settings: 635 nm fluorescence, higher = more signal
[6] = biological target: Fibroblast growth factor 2 (Homo sapiens) (UniProt P09038); assay: basic fibroblast growth factor binding to printed compounds – biochemical, small-molecule microarray, 635/667 nm fluorescence, primary screen (AID 1133); settings: FGF2, fluorescence 635/667, higher = more signal
[7] = JC-1 mitochondrial potential readout, lung cancer cells – cell-based, A549, JC-1 fluorescence, basal, 24 h, 100 nL, profiling panel (AID 1138); settings: higher = more signal;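 also: A549 lung adenocarcinoma cells under basal conditions with no added stimulus; test concentration not given here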
Lefty1 = Lefty1 protein binding to printed compounds – biochemical, small-molecule microarray, 635/667 nm fluorescence, primary screen (AID 1139); settings: fluorescence 635/667, higher = more signal
[8] = tested on: wheat germ agglutinin (Triticum aestivum), Alexa647-labelled; assay: Alexa647-WGA lectin binding to printed small molecules – biochemical, small-molecule microarray, 635/667 nm fluorescence, artefact control for SMM control-protein annotation, profiling panel (AID 1140); settings: WGA-A647 binding, 635 nm fluorescence, higher = more signal;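 also: score merges 667 nm feature emission with signal to noise over triplicate slides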
[9] = biological target: Luciferin 4-monooxygenase (Photinus pyralis) (UniProt P08659); assay: inhibition of purified Photinus pyralis luciferase – biochemical, luminescence, purified enzyme, 2006 set, primary screen (AID 1141); settings: purified firefly luciferase, SteadyGlo luminescence, 30 min; higher = more signal, called active from +8 up or from −8 down;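 also: cell-free assay with purified firefly luciferase at 100 ng per well in PBS; test concentration not given here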
[10] = tested on: Wnt5a (protein binding on small-molecule microarray); assay: small molecules binding Wnt5a protein – biophysical, small-molecule microarray, 635/667 nm fluorescence, primary screen (AID 1142); settings: 635 nm fluorescence, higher = more signal;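 also: fluorescence read at 667 nm with signal to noise per printed feature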
[11] = ATP-based viability of Huh7 replicon cells – cell-based, CellTiter-Glo luminescence, basal, 48 h, cytotoxicity control for HCV replication inhibitor project, primary screen (AID 1143); settings: higher = more signal, called active from +8 up or from −8 down;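 also: Huh7 hepatoma cells carrying a hepatitis C replication reporter with no stimulus; test concentration not given here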
[12] = Pseudomonas biofilm growth suppression – PAO1 strain, BacTiter-Glo luminescence, LB-PBS, primary screen (AID 1144); settings: P. aeruginosa PAO1 biofilm, 12 h, higher = more signal
[13] = basal CRE-LacZ reporter activity in PC12 – cell-based, unstimulated, primary screen (AID 1145); settings: no forskolin, luminescence, 4.5 h, higher = more signal, called active from +8 up or from −8 down
[14] = forskolin-driven CRE-LacZ activity in PC12 – cell-based, CRE-LacZ reporter, forskolin-stimulated, primary screen (AID 1146); settings: luminescence, 4.5 h, higher = more signal, called active from +8 up or from −8 down;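 also: PC12 cells with 6xCRE LacZ reporter stimulated by forskolin 10 µM; beta-galactosidase reporter signal reflecting CREB driven transcription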
[15] = biological target: Streptavidin (Streptomyces avidinii) (UniProt P22629); assay: compounds binding control protein streptavidin – biophysical, small-molecule microarray, 635/667 nm fluorescence, artefact control for SMM compound annotation, primary screen (AID 1147); settings: higher = more signal;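 also: signal reflects streptavidin binding to arrayed compounds as a control protein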
[16] = probe aInhba binding on compound microarray – biochemical, small-molecule microarray, 635/667 nm fluorescence, primary screen (AID 1148); settings: higher = more signal;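 also: score merges 667nm spot fluorescence with signal-to-noise for antibody binding to printed compounds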
Torsin-1A (Homo sapiens) [17] = biological target: Torsin-1A (Homo sapiens) (UniProt O14656); assay: TOR1A wild-type binding on microarray – cell lysate, small-molecule microarray, lysate, 635/667 nm, primary screen (AID 1149); settings: COS7 hTOR1A-WT lysate, 635 nm fluorescence, higher = more signal
Torsin-1A (Homo sapiens) [18] = biological target: Torsin-1A (Homo sapiens) (UniProt O14656); assay: torsin A mutant lysate binding on microarrays – cell lysate, small-molecule microarray, COS7 lysate, 635/667 nm fluorescence, primary screen (AID 1150); settings: COS7 hTOR1A mutant lysate, 635 nm fluorescence, higher = more signal;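 also: score pools 667 nm emission and signal to noise measuring lysate protein binding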
[19] = tested on: Sonic hedgehog protein (Shh); assay: Sonic hedgehog microarray binding compounds – biochemical, small-molecule microarray, 635/667 nm fluorescence, primary screen (AID 1151); settings: 635 nm fluorescence, higher = more signal;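 also: Shh protein binding to compounds spotted on small-molecule microarray slides; score combines spot fluorescence intensity with signal-to-noise across triplicate slides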

Chain of Follistatin (Homo sapiens) (P19883 whole entry, looked up): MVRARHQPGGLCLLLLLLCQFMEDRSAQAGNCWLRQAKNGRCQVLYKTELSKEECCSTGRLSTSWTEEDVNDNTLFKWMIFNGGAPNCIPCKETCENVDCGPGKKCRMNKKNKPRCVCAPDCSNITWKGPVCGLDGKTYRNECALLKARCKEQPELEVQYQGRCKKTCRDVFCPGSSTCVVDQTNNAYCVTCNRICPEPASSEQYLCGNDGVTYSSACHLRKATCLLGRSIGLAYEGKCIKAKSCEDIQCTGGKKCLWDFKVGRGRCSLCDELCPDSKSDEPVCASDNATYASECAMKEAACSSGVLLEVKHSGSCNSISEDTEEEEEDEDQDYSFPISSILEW
Chain of Torsin-1A (Homo sapiens) (O14656 whole entry, looked up): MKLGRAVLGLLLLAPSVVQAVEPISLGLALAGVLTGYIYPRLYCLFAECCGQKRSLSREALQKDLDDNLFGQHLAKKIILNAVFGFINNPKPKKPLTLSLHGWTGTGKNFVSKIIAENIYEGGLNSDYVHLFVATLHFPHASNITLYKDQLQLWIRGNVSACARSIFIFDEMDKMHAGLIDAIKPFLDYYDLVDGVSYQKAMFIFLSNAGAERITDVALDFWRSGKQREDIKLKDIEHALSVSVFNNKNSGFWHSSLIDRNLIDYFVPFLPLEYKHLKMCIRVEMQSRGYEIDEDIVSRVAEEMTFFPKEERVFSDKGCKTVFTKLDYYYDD
Chain of Luciferin 4-monooxygenase (Photinus pyralis) (P08659 whole entry, looked up): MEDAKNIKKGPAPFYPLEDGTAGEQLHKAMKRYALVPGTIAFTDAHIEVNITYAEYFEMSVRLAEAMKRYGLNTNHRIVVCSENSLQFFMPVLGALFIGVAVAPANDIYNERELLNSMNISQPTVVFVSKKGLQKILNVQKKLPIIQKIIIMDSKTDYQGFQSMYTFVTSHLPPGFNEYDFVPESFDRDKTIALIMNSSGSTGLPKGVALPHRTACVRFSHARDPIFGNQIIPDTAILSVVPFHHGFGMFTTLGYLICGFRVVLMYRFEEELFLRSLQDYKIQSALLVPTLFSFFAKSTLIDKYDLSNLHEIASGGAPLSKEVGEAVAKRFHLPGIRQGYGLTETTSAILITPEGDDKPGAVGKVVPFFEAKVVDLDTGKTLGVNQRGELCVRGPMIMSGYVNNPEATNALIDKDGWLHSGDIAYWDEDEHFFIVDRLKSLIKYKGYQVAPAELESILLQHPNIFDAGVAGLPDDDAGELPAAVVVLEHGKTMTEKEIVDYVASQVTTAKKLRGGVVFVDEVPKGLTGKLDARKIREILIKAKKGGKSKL
Chain of Fibroblast growth factor 2 (Homo sapiens) (P09038 whole entry, looked up): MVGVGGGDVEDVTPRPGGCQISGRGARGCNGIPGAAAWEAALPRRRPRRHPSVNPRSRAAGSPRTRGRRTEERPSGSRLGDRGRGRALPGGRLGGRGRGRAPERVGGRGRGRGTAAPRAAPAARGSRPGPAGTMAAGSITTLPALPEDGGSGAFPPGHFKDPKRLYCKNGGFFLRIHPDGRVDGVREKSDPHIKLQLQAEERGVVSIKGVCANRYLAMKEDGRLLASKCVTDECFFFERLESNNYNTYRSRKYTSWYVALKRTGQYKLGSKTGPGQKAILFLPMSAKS
Chain of Streptavidin (Streptomyces avidinii) (P22629 whole entry, looked up): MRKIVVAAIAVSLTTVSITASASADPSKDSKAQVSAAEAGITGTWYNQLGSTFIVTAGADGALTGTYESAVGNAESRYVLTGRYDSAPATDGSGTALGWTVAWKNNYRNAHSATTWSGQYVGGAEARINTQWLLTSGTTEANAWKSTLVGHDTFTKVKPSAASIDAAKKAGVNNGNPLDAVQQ
Chain of Focal adhesion kinase 1 (Homo sapiens) (Q05397 whole entry, looked up): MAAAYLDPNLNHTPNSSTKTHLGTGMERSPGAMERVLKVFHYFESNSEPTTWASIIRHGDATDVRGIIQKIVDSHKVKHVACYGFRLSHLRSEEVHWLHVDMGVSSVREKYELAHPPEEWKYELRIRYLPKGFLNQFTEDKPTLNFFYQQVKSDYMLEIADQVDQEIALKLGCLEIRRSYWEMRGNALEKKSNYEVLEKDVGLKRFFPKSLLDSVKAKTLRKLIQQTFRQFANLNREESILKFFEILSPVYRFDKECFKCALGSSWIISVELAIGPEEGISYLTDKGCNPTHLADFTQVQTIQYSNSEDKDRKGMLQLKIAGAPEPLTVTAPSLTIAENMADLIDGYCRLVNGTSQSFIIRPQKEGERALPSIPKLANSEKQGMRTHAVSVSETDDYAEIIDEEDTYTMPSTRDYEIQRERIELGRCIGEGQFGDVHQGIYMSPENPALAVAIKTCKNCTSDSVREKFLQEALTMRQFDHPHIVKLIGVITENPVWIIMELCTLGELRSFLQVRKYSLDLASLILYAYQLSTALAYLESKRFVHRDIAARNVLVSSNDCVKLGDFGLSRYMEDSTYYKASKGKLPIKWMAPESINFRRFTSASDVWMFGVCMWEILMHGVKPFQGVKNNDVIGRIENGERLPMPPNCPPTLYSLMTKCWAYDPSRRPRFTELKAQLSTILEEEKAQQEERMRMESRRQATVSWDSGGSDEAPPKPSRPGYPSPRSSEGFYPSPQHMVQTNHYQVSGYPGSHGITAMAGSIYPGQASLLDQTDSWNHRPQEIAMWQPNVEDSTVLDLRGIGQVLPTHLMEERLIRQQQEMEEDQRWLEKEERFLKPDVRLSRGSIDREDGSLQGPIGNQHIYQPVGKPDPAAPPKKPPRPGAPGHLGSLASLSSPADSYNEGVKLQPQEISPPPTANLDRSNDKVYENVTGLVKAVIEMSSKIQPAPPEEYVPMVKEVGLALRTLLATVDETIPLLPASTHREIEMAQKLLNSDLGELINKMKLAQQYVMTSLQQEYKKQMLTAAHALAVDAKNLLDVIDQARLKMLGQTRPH

SMILES	composite z-score [1]	composite z-score [2]	composite z-score [3]	composite z-score [4]	composite z-score [5]	composite z-score [6]	z-score [7]	composite z-score (Lefty1)	composite z-score [8]	z-score [9]	composite z-score [10]	z-score [11]	z-score [12]	z-score [13]	z-score [14]	composite z-score [15]	composite z-score [16]	composite z-score (Torsin-1A (Homo sapiens) [17])	composite z-score (Torsin-1A (Homo sapiens) [18])	composite z-score [19]
COCCCNC(=O)[C@@]1(CCC(=O)OC(C)(C)C)N=C(c2ccc(OCCCO)cc2)O[C@H]1c1ccccc1CN=[N+]=[N-]	3.15	1.04	1.02	1.01	1.39	1.28	-0.49	-0.34	1.2	-1.05 (inactive)	1.01	-0.0523 (inactive)	0.0993 (inactive)	-0.538 (inactive)	0.286 (inactive)	1.01	0.329	1.23	1.51	0.103
COCCOC(=O)N1C(=O)[C@@]2(c3ccccc31)[C@H](c1ccc(O)cc1)N1[C@H](c3ccccc3)[C@H](c3ccccc3)OC(=O)[C@H]1[C@@H]2C(=O)N1CCc2cc(OC)c(OC)cc2C1	1.7	0.848	0.341	0.107	1.35	1.85	0.355	1.14	0.216	-0.704 (inactive)	0.633	-3.64 (inactive)	-1.29 (inactive)	0.0776 (inactive)	-0.654 (inactive)	-0.162	0.223	0.419	0.697	2.1
C=CCC(OC(C)=O)[C@@H]1[C@@H](N(Cc2cccc3ccccc23)C(=O)c2ccc(C)cc2)c2cc(OCCCO)ccc2N1C(=O)Cc1ccc(OC)cc1 (stereo not given in full)	0.0508	-0.0914	0.183	0.342	0.695	-0.148	1.3	0.203	0.275	0.0544 (inactive)	-0.0466	-0.798 (inactive)	-0.738 (inactive)	-0.402 (inactive)	-0.281 (inactive)	0.547	-0.189	0.291	0.553	0.562
CCOC(=O)C[C@H]1[C@H](OC(=O)c2ccc(-c3ccccc3)cc2)[C@@H](NC(=O)Cc2ccc(OC)cc2)c2cc(OCCCO)ccc2N1C(=O)c1ccc2ccccc2n1	0.262	0.644	0.529	0.897	-0.0303	-0.433	0.895	0.484	0.419	-0.639 (inactive)	0.163	0.429 (inactive)	0.26 (inactive)	-0.0529 (inactive)	-0.489 (inactive)	0.8	-0.0468	0.33	-0.0342	-0.525
C=CC[C@@]1(C(=O)O)N=C(c2ccc(OCCCO)cc2)O[C@@H]1c1ccccc1N=[N+]=[N-]	1.06	0.811	0.235	0.987	1.1	-0.168	0.117	-0.504	1.36	-12.9 (active)	0.0886	-1.41 (inactive)	0.651 (inactive)	0.367 (inactive)	-0.432 (inactive)	1.11	0.0697	-0.115	0.251	-0.203
CCCCCN1CC=CC23O[C@@H]4/C=C\CCCOC(=O)C4[C@H]2C(=O)N(CCCCCCO)[C@@H]3C1=O (stereo not given in full)	0.599	0.906	0.929	-2.05	-0.679	-0.964	1.05	0.0393	1.14	-3.28 (inactive)	-0.686	-1.95 (inactive)	-2.51 (inactive)	-1.44 (inactive)	-0.43 (inactive)	-1.21	-0.128	0.61	0.474	0.124
O=C1N(CCS(=O)(=O)c2ccccc2)c2ccccc2C[C@@]12COC(c1ccc(OCCCO)cc1)=N2	2.83	1.25	1.16	0.962	1.28	0.87	-0.0718	0.222	0.611	-1.63 (inactive)	0.576	-1.46 (inactive)	0.261 (inactive)	0.218 (inactive)	-0.151 (inactive)	0.906	0.362	0.784	0.967	0.534
COc1ccc(CCN2C(=O)[C@@]3(Cc4ccccc42)c2ccccc2C(=O)N(Cc2ccccc2Cl)[C@H]3c2ccc(CO)cc2)cc1	-1.74	-1.3	-0.657	-0.953	-1.1	-0.157	-0.599	-1.17	-0.0043	-0.822 (inactive)	-0.0887	-1.7 (inactive)	-0.456 (inactive)	0.558 (inactive)	0.131 (inactive)	-0.343	-0.0403	-0.921	-0.77	-0.801
[N-]=[N+]=NCc1ccccc1[C@H]1OC(c2ccc(OCCCO)cc2)=N[C@@]1(CCS(=O)(=O)c1ccccc1)C(=O)N1CCOCC1	0.997	0.871	0.176	1.04	1.31	1.01	-0.988	-0.0664	1.35	-1.26 (inactive)	1.03	-0.865 (inactive)	0.164 (inactive)	0.526 (inactive)	0.363 (inactive)	1.62	0.556	1.7	1.85	-0.164
Cc1ccc(S[C@]2(C(=O)O)CC(=O)N(C3Cc4ccccc4C3)[C@@H]2c2ccc(CO)cc2I)cc1	0.198	0.27	0.148	0.439	1.09	-0.499	0.478	-0.936	0.513	0.285 (inactive)	-0.227	-1.02 (inactive)	-0.138 (inactive)	-0.062 (inactive)	-0.097 (inactive)	0.103	-0.0791	-0.594	-0.584	-0.439
